AmpC detergent: inhibitors of E. coli AmpC beta-lactamase with detergent. AmpC hydrolysis of nitrocefin, absorbance 480 nm, 0.01% Triton. P00811. Potency, µM (titrated, usually from 114 µM), without a hit: at the highest dose activity change, negative = inhibition, hits mostly inhibitors. 370,000 tested, 0.041% active;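 also: 0% = no-compound wells and -100% = no-enzyme wells; nearly all actives have a fitted effect of over 25% in size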
Target sequence (P00811 whole entry, looked up): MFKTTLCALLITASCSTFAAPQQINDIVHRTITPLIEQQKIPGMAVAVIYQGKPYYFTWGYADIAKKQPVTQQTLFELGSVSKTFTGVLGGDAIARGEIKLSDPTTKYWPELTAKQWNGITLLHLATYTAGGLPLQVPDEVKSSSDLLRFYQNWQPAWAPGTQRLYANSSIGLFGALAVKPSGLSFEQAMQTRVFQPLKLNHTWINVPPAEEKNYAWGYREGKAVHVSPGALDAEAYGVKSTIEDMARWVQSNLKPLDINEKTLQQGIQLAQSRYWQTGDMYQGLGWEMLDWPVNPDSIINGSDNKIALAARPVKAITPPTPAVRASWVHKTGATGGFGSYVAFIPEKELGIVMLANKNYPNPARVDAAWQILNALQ
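AmpC (5.3 nM in the dispensed reagent) in 20 mM phosphate pH 7.0 with 0.01% (detergent screen) or 0.0001% Triton X-100 was preincubated with compounds for 15 min at room temperature. Nitrocefin was then added from an 800 uM solution, and hydrolysis was followed at 480 nm.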
Sm TGR inh: blocks Schistosoma mansoni thioredoxin glutathione reductase | Q962Y6 | purified TGR, DTNB reduction, TNB absorbance 405 nm | Potency, µM (series often up to 114 µM), inactives show at the top dose activity change, negative = inhibition, usual class: inhibitors | 360,000 tested, 3% active; also: nearly all actives have a fitted effect of over 60% in size
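First, TGR (20 nM dispensed) and NADPH were mixed with compound. Second, a 15 min room-temperature incubation followed. Third, further NADPH and then DTNB were added to start the reaction. Finally, TNB absorbance was monitored kinetically.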
AmpC inh no detg: inhibitors of E. coli AmpC beta-lactamase without detergent; P00811; AmpC nitrocefin hydrolysis, absorbance 480 nm, 0.0001% Triton; Potency, µM (top dose mostly 57.1 µM), for inactives: at the top dose activity change, negative = inhibition, usual class: inhibitors; 330,000 tested, 0.52% active;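 also: plate controls were no compound for no effect and no enzyme for full effect; nearly all actives have a fitted effect of over 20% in size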
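20 mM phosphate pH 7.0 + 0.01% (detergent screen) or 0.0001% Triton X-100; 5.3 nM AmpC reagent; cpd preinc 15 min RT; nitrocefin (800 uM stock) to start; A480 q20 s × 4 min; Activity was normalised to no-enzyme and no-compound control wells.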
* hit, by the source's call; u = inconclusive; x = not tested or not shown; [ ] = another dose, or the depositor's remark. Shown are actives, neighbours in structure and some others; about 3.3% of the full set was active somewhere. Calls follow the shape of the dose curve; as a rule, active = well fitted curve in the direction sought with a large enough effect; inconclusive = small, poorly fitted or top-dose-only effect, or another doubt; inactive = no such curve, though single readings can be large; an effect the other way counts as inactive or inconclusive. Unless noted, % is scaled to controls: 0 for no effect and ±100 for the full control effect; potency is read from the fitted curve at half-maximal effect.

SMILES | AmpC detergent | Sm TGR inh | AmpC inh no detg
Cc1c(N=Nc2c(O)[nH]c(=O)[nH]c2=O)c(=O)n(-c2ccccc2)n1C | -5% | -2% | -20%
CCOCCCNC(=O)c1cc2c(=O)n(C)c3ccccc3c2n1C | -10% | -2% | x
CCOC(=O)N1CCC(NC(=O)c2cc(S(=O)(=O)N(CC)CC)ccc2F)CC1 | u | -5% | 6%
CC1CC2(CCCC2)Nc2ccc(F)cc21 (stereo unspecified) | 4% | 40µM* | -18%
O=C(Nc1ccccc1N1CCCC1)c1cc(S(=O)(=O)N2CCOCC2)ccc1Cl | 3% | 4% | 35%
CCOC(=O)N1CCN(Cc2nc3ccc([N+](=O)[O-])cc3c(=O)n2-c2ccc(OC)cc2OC)CC1 | -12% | 40µM* | 92%
CCCCCCC(=O)N(O)C1CC(=O)N(c2ccc(C)cc2)C1=O (stereo unspecified) | u | 0.56µM* | -29%
O=C(Nc1nc2ccccc2s1)Nc1ccc(F)cc1F | 2% | -3% | -37%
O=C(CN1CCN(c2ccccc2)CC1)NC(=O)NCc1ccco1 | -4% | -16% | -16%
Nc1nc(C(=O)N2CCOCC2)nn1S(=O)(=O)c1ccc(Cl)cc1 | -14% | 0% | -14%
CCN=c1sc(C(=O)NCCc2ccccc2)cc(=O)n1CC | u | 20µM* | -23%
CSc1ccc(/C=C/c2nc3ccccc3n2S(=O)(=O)c2ccc(Br)cc2)cc1 | -4% | 11% | x
FC(F)(F)c1nnc2c(Sc3ccccc3)nc3ccccc3n12 | u | u | -28%
C[C@@H]1CN([C@@H](C)CO)C(=O)c2cccc(NS(C)(=O)=O)c2O[C@H]1CN(C)CC1CCCCC1 | x | x | 1%
Clc1cccc(-n2ncc3c(N4CCCCC4)ncnc32)c1 | 6% | 2% | x
CN(C)c1oc(-c2ccc(OCc3ccccc3)cc2)nc1C#N | u | 100µM* | 4%
CCOC(=O)C1(CCOc2ccccc2)CCN(Cc2ccc(O)c(OCC)c2)CC1 | -13% | 45µM* | 34%
CCOc1ccc(NC(=S)NCc2ccc3c(c2)OCO3)cc1 | 6% | 5µM* | -56%
O=C(O)COc1ccc(/C=N/NC(=O)c2ccc(-c3csc(Nc4ccc(Cl)cc4)n3)cc2)cc1 | u | -3% | -54%
COc1ccc(-n2c(COc3ccccc3)n[nH]c2=S)cc1 | -10% | 2% | -23%
CCOc1cc(C(=O)OCC(=O)N(C)c2ccccc2)cc(OCC)c1OCC | -11% | -1% | 117%
COc1ccc(S(=O)(=O)N2CCN(Cc3cc(OC)c(OC)c(OC)c3)CC2)cc1 | -2% | 3% | 6%
CC(=O)N1CCc2cc(C(=O)CN3CCN(C(=O)c4ccco4)CC3)ccc21 | 2% | 14µM* | 29%
CCCCCn1c(CNC(=O)CCC)nc2ccccc21 | u | 0% | 19%
Cc1ccc(OCC(=O)O/N=C(\N)c2ccncc2)c(C)c1 | -20% | -2% | 1%
SMILES | AmpC detergent | Sm TGR inh | AmpC inh no detg
CCOc1cc(CNC(=O)c2ccc3c(c2)NC(=O)C2CCCCN32)cc(OCC)c1OCC (stereo unspecified) | 23% | 6% | x
Cc1nc2sc(C(c3ccco3)N3CCC(C)CC3)c(O)n2n1 (stereo unspecified) | 3% | 45µM* | -11%
COc1ccc(C(=O)NNC2CC(=O)N(Cc3ccc(Cl)cc3)C2=O)cc1OC (stereo unspecified) | u | 5% | 1%
Cc1cccc(NC(=O)CNC(=O)COc2ccc(C(=O)c3ccc(F)cc3)cc2)c1C | -1% | 1% | -54%
CCc1ccc(NC(=O)CSc2nnc(Cc3cccn3C)n2-c2ccc(F)cc2)cc1 | -17% | u | 13µM*
CC(C)CC(=O)NC(=S)Nc1cccc(NC(=O)c2ccccc2Cl)c1 | -1% | u | -39%
COc1ccccc1CNC(=O)c1ccc2c(c1)CCN2S(=O)(=O)c1ccc(Cl)cc1 | 14% | 5% | x
COc1cc(C)ccc1OCc1cc(C(=O)N2CCC(c3ccc(F)cc3)C2)no1 (stereo unspecified) | -1% | -6% | -1%
CCCNC(=O)NC(=O)COC(=O)c1ccc(OC)c(S(=O)(=O)N2CCCc3ccccc32)c1 | -9% | 39%[11.4 µM] | 9%
CCOC(=O)/C=C/C(=O)Nc1ccc(S(=O)(=O)N2CCCCCC2)cc1 | -3% | u | -36%
CC(C)S(=O)(=O)c1oc(-c2ccc(F)cc2)nc1S(=O)(=O)c1ccccc1 | 7% | 0.89µM* | x
O=[N+]([O-])c1c(NCCCO)cc(Sc2nc3ccccc3s2)c2nonc12 | -2% | -8% | -14%
Cc1cc(C)nc(SCC(=O)c2ccc(O)c(O)c2)n1 | 3% | -20% | -23%
Cc1onc(-c2ccccc2)c1-c1ccnc(N)n1 | 6% | -1% | -21%
Cc1ccc(-c2nc(CS(=O)(=O)CC(=O)Nc3cc(C)ccc3C)c(C)o2)cc1 | -4% | -35% | x
O=C(NC(=S)Nc1ccc(N2CCOCC2)cc1)c1ccccc1 | -13% | 16µM* | 24%
O=C1OCCN1c1c(-c2ccccc2)c(-c2cccs2)nc2c(-c3ccccc3)cccc12 | 5% | u | -8%
CCCCn1c(SCC(=O)NCc2ccco2)nc2ccc(N3CCOCC3)cc2c1=O | -9% | 28µM* | -7%
CCC(=O)OCCNc1cc(Sc2nc3ccccc3[nH]2)c2nonc2c1[N+](=O)[O-] | u | 0.56µM* | -49%
O=C(CSc1ccsc1[N+](=O)[O-])Nc1cc(F)ccc1F | -1% | 35µM* | -54%
c1ccc(CSCc2nc3ccccc3[nH]2)cc1 | -13% | 2% | -19%
COc1cccc(NS(=O)(=O)c2ccc(S(=O)(=O)N3CCCC3)cc2)c1 | 2% | 1% | -12%
COc1cccc(-c2nn(C)c3sc(C(=O)NCc4ccc(C)o4)cc23)c1 | 8% | 8.9µM* | 36%
CCN(C(=O)COC(=O)Cc1ccccc1)c1c(N)n(Cc2ccccc2)c(=O)[nH]c1=O | -3% | -9% | -8%
Cc1[nH]c(C)c(S(=O)(=O)N2CCN(c3ccccc3)CC2)c1C(=O)N1CCCCC1 | -7% | -5% | 65%
SMILES | AmpC detergent | Sm TGR inh | AmpC inh no detg
Cc1ccc(/C=C/C(=O)Nc2cccc(S(=O)(=O)N3CCOCC3)c2)o1 | 5% | 11µM* | -19%
O=C(NC1C2CCCC1CN(C1CC1)C2)c1ccc(Cl)cc1 (stereo unspecified) | -14% | 80% | -30%
Cn1c(=O)c2c(ncn2CCCC(=N)N2CCOCC2)n(C)c1=O | 1% | 7% | -18%
O=C(NCc1ccc(Cl)cc1)c1ccc(CS(=O)Cc2cccc(Cl)c2)o1 (stereo unspecified) | 1% | -17% | 71%
C=CCn1c(C)cc(C(=O)COC(=O)c2cncc(Br)c2)c1C | -8% | u | -8%
CCC(=O)N1CCc2cc(CNC(=O)c3ccc(OC)cc3)ccc21 | 4% | -10% | x
O=C(NCc1cccnc1)/C(=C/c1ccc(-c2ccc(Cl)cc2)o1)S(=O)(=O)c1ccccc1 | -12% | 20µM* | 17%
CCCCNC(=O)N(O)C1N(CCCC)C(=O)N(CC(=O)OC)C1(C)C (stereo unspecified) | 1% | 0% | -14%
O=C(C1CC(=O)N(c2ccc(Cl)cc2)C1)N1CCOCC1 (stereo unspecified) | 5% | 7% | -21%

Assay outcomes as filed in PubChem.
